Assay results as given in the supplement of paper PMC6555819.

Experiments:
Test in all cases: PBM binding z-score (relative to random genomic background probes); higher = stronger binding; sequences stand for … in GC…GCGATTGACAGCGTAGAATGAAGG
[1] = system: FXR:RXRa (NR concentration 270 nM, RXRa partner concentration 90 nM)
How it was run: (§1)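 Custom Agilent 4×180K protein-binding microarrays carried double-stranded probes, each with a 34-nt variable region. These regions held direct-repeat seeds, single-nucleotide variants, half-site ablations and random human genomic background sequences. Ligand-free nuclear receptor dimers were incubated on the arrays for 1 h, antibodies against each partner (one per run) detected binding, and scanned fluorescence was regression-normalized. Binding z-scores take the random background probes as reference.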

[2] = system: LXRa:RXRa (NR concentration 270 nM, RXRa partner concentration 90 nM)
How it was run: as §1

[3] = system: LXRa homodimer (NR concentration 270 nM)
How it was run: as §1

[4] = system: LXRb:RXRa (NR concentration 270 nM, RXRa partner concentration 90 nM)
How it was run: as §1

[5] = system: LXRb homodimer (NR concentration 270 nM)
How it was run: as §1

[6] = system: PPARa:RXRa (NR concentration 270 nM, RXRa partner concentration 90 nM)
How it was run: as §1

[7] = system: PPARg:RXRa (NR concentration 180 nM, RXRa partner concentration 90 nM)
How it was run: as §1

[8] = system: PPARg:RXRa 270nM:90nM, anti-RXR (NR concentration 270 nM, RXRa partner concentration 90 nM)
How it was run: as §1

[9] = system: PPARg:RXRa 30nM:10nM, anti-RXR (NR concentration 30 nM, RXRa partner concentration 10 nM)
How it was run: as §1

[10] = system: PPARg:RXRa 90nM:30nM, anti-RXR (NR concentration 90 nM, RXRa partner concentration 30 nM)
How it was run: as §1

Sequence	PBM binding z-score [1]	PBM binding z-score [2]	PBM binding z-score [3]	PBM binding z-score [4]	PBM binding z-score [5]	PBM binding z-score [6]	PBM binding z-score [7]	PBM binding z-score [8]	PBM binding z-score [9]	PBM binding z-score [10]
TCATATAGGTAAAGGTGATAGTCGAACGATATGA	0.212	0.601	-0.19	0.539	-0.129	2.02	2.72	3.48	3.92	3.51
ATCTCTAGGTAAACAAGTTCAGTGAATGCCGAAC	0.431	1.06	1.16	0.55	0.583	1.04	0.677	0.774	0.448	0.709
CCTACGGGGCCATTCAGAGGTCATTGATCATATG	3.56	4.88	6.49	4.17	0.225	3.62	1.16	2.21	0.193	1.32
ACTAGCAGGCCAAGTTTGGGTCACCCAAACAAAG	0.488	0.347	-0.356	0.836	-0.589	1.98	0.125	0.213	-0.577	-0.0867
ATCTCTAGGTAAAGTTAAGTGAAAGATCGATAGA	0.787	0.68	0.216	0.185	0.709	0.332	0.903	1.19	0.64	1.04
CAAACTAGGTTACCGGAAGGTCAAAGTCCGCATG	4.06	5.04	4.5	4.05	1.13	4.85	6.22	5.55	2.78	4.83
CCTCGGAGGACAATAGGAGGTCAGAGCTGCCAGA	0.746	2.4	3.23	1.38	-0.2	1.87	0.443	0.389	-0.612	-0.255
CAAACTAGGTCAAGAGGTCAACGTCCGCTTCCCG	6.68	6.31	5.46	5.27	1.55	6.6	9.74	8.42	7.54	8.92
TCTCGGAGGACACGAAGGTTAGAGCTTTCCAGAG	0.31	-0.0717	-0.684	-0.246	-1.26	0.397	-0.0287	1	2.15	1.58
CGAACTAGGTAATCCAGGACAGTGAATACATTGA	-0.0818	-0.39	-0.012	-0.349	-0.454	1.23	1.56	0.982	0.536	0.507
GCAGACAGTTGAAACGCAGGTAACTCAGGGTGGC	-0.0356	-0.382	-0.506	-0.476	-0.589	-0.162	0.287	-0.573	-0.78	-0.65
AGAACGAGGGCAATGAGTTGTTAGCACGGGTGGC	0.161	0.00811	-0.446	-0.26	-1.01	1.23	1.18	0.817	0.096	0.514
TGAATGATGTTATAAGATCAGGGAACGTTGCAAA	-0.318	-0.353	-0.0281	-0.083	0.0619	0.0376	0.37	-0.0772	0.598	0.592
CGTCAGAGTTCAAGGTAACGTAACAGAAAGCAGC	5.49	5.11	1.85	3.2	0.38	4.54	2.92	3.58	0.864	2.39
CGTCCAAGGTCAGCAGGTAAGTGAAAGCGACGTG	5.48	3.22	-0.131	2.36	-0.25	4.3	3	3.31	0.585	2.28
TTACCAAGGTGAAGGTCGATGATCCCTCTGTAGA	1.25	0.976	-0.361	1.1	-0.706	2.27	2.29	3.58	1.74	3.24
CGAACGAGGGCATGAGTTGATAGGAAATGCCGAT	0.317	0.134	-0.459	-0.00432	-0.811	1.27	1.61	1.43	0.315	0.987
GCATATAGGTTATACAAGGTGAAAGTCCGATTGT	2.85	6.15	1.21	3.08	0.203	2.94	2.19	2.63	0.843	1.98
CCTACTGGGCCAAGGTCATTGTTCAGTCAAAGCA	2.83	3.04	1.28	2.99	-0.347	4.06	3.84	4.26	1.73	3.71
TCGAGTAGGTTACCAATGGAGCATTCAGCTTTCT	-0.291	0.37	-0.758	-0.00248	-1.32	0.92	0.264	1.16	1.33	1.08
AGAATAAGGTTATACGTAGATCAGGGAAGAAAGT	1.99	1.9	0.223	1.56	0.0959	2.65	1.67	1.3	0.895	1.04
CGAACTAGGTCATCCAGGACAGTGACTACATTGA	4.72	2.67	0.428	1.91	-0.136	4.84	7.74	6.43	3.94	6.21
GAAACAGGGTCAGCTAGAGGCCAGAGTATGGAAA	5.08	2.78	-0.301	2.7	-0.705	4.97	4.24	3.85	0.859	2.72
GCTAGGTGGTCAGTAAAAGGTCACACACCGGTCG	3.63	4.57	4.44	4.2	0.699	4.56	2.78	4.14	1.72	3.51
